# About 200 (4.4%) of roughly 4,500 compounds were called active.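 The calls were made as follows: active = cell survival measured by absorbance rises more than 2.5-fold over infected cells without compound; inactive = the rest.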 The list comes from a sample in which actives are over-represented; it also holds similar structures and randomly drawn compounds.
# Assay: survival after telomere uncapping, modulators, primary screen, cell-based (AID 1259312);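 also: virus expresses mutant telomerase RNA that uncaps telomeres and kills cells; compound added 2 days after infection so exposure lasts 3 days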
# Settings: HCT116 + Ad-hTR-mut, MTT, 5 d; at 10 µM, hits give high values
row,Structure (SMILES),fold change
1,CC(=O)OC[C@H]1O[C@@H](n2cc(C)c(=O)[nH]c2=O)C[C@@H]1OC(C)=O,-1.48 (inactive)
2,O=C1c2cccc(Cl)c2C(=O)c2cccc(Cl)c21,-1.08 (inactive)
3,O=C(CC(C(=O)O)n1ccnc1)c1ccc(C2CCCCC2)cc1 (stereo not given),2.74 (active)
4,O=C1NC(=S)S/C1=C/c1ccc(-c2cccc(C(F)(F)F)c2)o1,1.1 (inactive)
5,Fc1ccc(-c2cnc3ccccc3n2)cc1,-2.09 (inactive)
6,S=c1[nH]ccn1-c1ccccc1,1.02 (inactive)
7,O=[N+]([O-])c1ccccc1NC1CCCCC1,1.67 (inactive)
8,Brc1cccc(-c2nnc(SCc3ccon3)o2)c1,-2.29 (inactive)
9,NC(=O)c1c(NC(=O)CCC(=O)O)sc2c1CCCC2,-1.38 (inactive)
10,S=c1n(CN2CCCCC2)nc(-c2ccccc2)n1-c1ccccc1,3.46 (active)
11,NC(=O)c1no[n+]([O-])c1C(N)=O,-1.25 (inactive)
12,O=C(O)CC1CCCCO1 (stereo not given),-1.75 (inactive)
13,CCOc1ccc(-n2c(C)cc(C(=S)N3CCOCC3)c2C)cc1,-3.28 (inactive)
14,O=c1c2ccccc2c2nc3c(c(-c4ccccc4)c12)c(=O)c1ccccc13,-1.07 (inactive)
15,O=C(O)CCCn1c(O)c(/C=C2/C=c3ccccc3=NC2=O)sc1=S,active
16,Oc1ccc(Br)cc1/C=N/c1ccccn1,inactive
17,CC1(C)CC(NC(=O)C(=O)NC2CC(C)(C)NC(C)(C)C2)CC(C)(C)N1,4.26 (active)
18,N#Cc1cnn2cc([N+](=O)[O-])cnc12,-1.15 (inactive)
19,NCCNc1ccc([N+](=O)[O-])cc1[N+](=O)[O-],1.82 (inactive)
20,N#CC1=C(N)C(C#N)=c2s/c(=C/c3ccc(F)cc3)c(=O)n2C1c1ccc(F)cc1 (stereo not given),2.25 (inactive)
21,CN(C)CCCN1C(=O)C(O)=C(C(=O)c2ccco2)C1c1cccs1 (stereo not given),1.06 (inactive)
22,O=[N+]([O-])c1ccc(N2CCN(S(=O)(=O)c3ccc4ccccc4c3)CC2)cc1,-1.1 (inactive)
23,Oc1ccc(Br)cc1C=Nc1ccc(I)cc1,active
24,O=[N+]([O-])c1ccc(O)c(N=Cc2cc(Br)cc(Br)c2O)c1,active
25,O=[N+]([O-])c1cc(Br)cc(C=Nc2ccc(I)cc2)c1O,inactive
26,S=c1[nH]nc(CCc2ccccc2)n1Cc1ccccc1,1.25 (inactive)
27,Clc1nc2nonc2nc1Nc1ccc(Br)cc1,-1.13 (inactive)

row,Structure (SMILES),fold change
1,CCCCCC(=O)O[C@]1(C(C)=O)CC[C@H]2[C@@H]3CCC4=CC(=O)CC[C@]4(C)[C@H]3CC[C@@]21C,-1.16 (inactive)
2,Cc1cc(C)nc(/N=C(/N)Nc2ccc(C)c([N+](=O)[O-])c2)n1,-1.56 (inactive)
3,O=C(COc1ccc(Br)cc1)NCC1CCCO1 (stereo not given),-1.54 (inactive)
4,CC(C)(C)c1cc(C(C)(C)C)c(O)c(C(C)(C)C)c1,-1.04 (inactive)
5,Cn1c(-c2ccccc2)c(NC(=O)c2ccccc2Cl)c(=O)n1C,-1.22 (inactive)
6,CC(CC(=O)O)n1ccnc1 (stereo not given),1.78 (inactive)
7,Clc1ccc(N=Cc2ccccc2Cl)nc1,1.71 (inactive)
8,CN1CCC2(CC1)C(C#N)=C(N)Oc1n[nH]c(C(=O)OC(C)(C)C)c12,-1.08 (inactive)
9,CN1CCC2(CC1)C(C#N)=C(O)NC1=C2C(=O)CC(C)(C)C1,-1.33 (inactive)
10,Nc1nc(SCCCOc2ccccc2)n[nH]1,1.24 (inactive)
11,O=C(NC1(C(=O)O)CCc2ccccc2C1)OCC1c2ccccc2-c2ccccc21 (stereo not given),-1.79 (inactive)
12,CC1(C)CCC[C@@]2(C)C1CCC1(C)OC(=O)CC12 (stereo not given in full),-3.56 (inactive)
13,NC(CC(=O)O)C(=O)O (stereo not given),1.14 (inactive)
14,Oc1ccc2ccccc2c1C=NCCCCCCN=Cc1c(O)ccc2ccccc12,inactive
15,S=c1n(CN2CCOCC2)nnn1C1CCCCC1,1.01 (inactive)
16,CCOC(=O)c1c(N)sc(C(=O)N2CCCCC2)c1C,-1.62 (inactive)
17,CN1CCc2c(sc(N)c2C#N)C1,1.58 (inactive)
18,OC[C@H]1O[C@@H](OC[C@H]2O[C@@H](O)[C@H](O)[C@@H](O)[C@@H]2O)[C@H](O)[C@@H](O)[C@@H]1O,-1.38 (inactive)
19,CN1CCN(S(=O)(=O)c2ccc(Br)cc2)CC1,3.8 (active)
20,O=c1n(Cc2ccon2)c2ccccc2n1Cc1ccon1,-2.68 (inactive)
21,O=[N+]([O-])c1ccc(N2CCN(S(=O)(=O)c3ccc(Cl)cc3)CC2)cc1,-1.84 (inactive)
22,Oc1c(Cl)cc(Cl)cc1C=Nc1ccc(Cl)cc1Cl,inactive
23,CN1CC=C2C(C#N)=C(N)C(C#N)(C#N)C(c3ccc(F)cc3)[C@H]2C1 (stereo not given in full),-37.3 (inactive)
24,O=C(O)c1cc2cc3c4c(c2oc1=O)CCCN4CCC3,1.07 (inactive)
25,CCC1CCCCN1S(=O)(=O)c1ccc(Cl)cc1 (stereo not given),-1.26 (inactive)
26,O=c1[nH]c(=O)n(-c2ccccc2)c(O)c1/C=C1\C=Nc2ccccc21,inactive
27,O=[N+]([O-])c1ccc(Cl)cc1NCCO,2.39 (inactive)

row,Structure (SMILES),fold change
1,CS(=O)(=O)Nc1ccc(Br)cn1,-1.27 (inactive)
2,COc1ccc(NC(=O)Nc2cccc(Cl)c2)cc1,1.1 (inactive)
3,O=C1NC(=S)S/C1=C/c1ccc(O)cc1,3.65 (active)
4,Oc1c(Br)cc(Br)cc1C=Nc1ccc(F)cc1,inactive
5,Oc1ccc2ccccc2c1Sc1c(O)ccc2ccccc12,-2.97 (inactive)
6,CC(C)(C)c1ccc(-c2nnc(-c3ccc(Cl)cc3Cl)o2)cc1,-1.32 (inactive)
7,CCN(CC)CC(=O)Nc1sc2c(c1C(N)=O)CCCC2,1 (inactive)
8,Clc1ccc(Cl)c(N=Cc2cc3ccccc3nc2Cl)c1,1.49 (inactive)
9,C=CCNC(=O)c1nn(C)c(=O)c2ccccc12,-1.08 (inactive)
10,COC(=O)C1=C(CSCc2ccco2)NC(=O)NC1c1ccc(C)cc1C (stereo not given),-1.35 (inactive)
11,Cn1c(=O)n(C)c2cc(CN3C(=O)c4ccccc4C3=O)ccc21,1.01 (inactive)
12,NC(Cc1cc(F)ccc1F)C(=O)O (stereo not given),-3.72 (inactive)
13,CSc1nc2ccccc2n1Cc1ccccc1Cl,1.29 (inactive)
14,CC(C)(C)NC(=O)Nc1cccnc1Cl,-1.98 (inactive)
15,O=C(NCCOC1=NS(=O)(=O)c2ccccc21)C(=O)Nc1ccccc1,1.05 (inactive)
16,N#Cc1c(N)sc2c1CCCCC2,3 (active)
17,O=C1/C(=C/c2c(N3CCOCC3)nc3ccccn3c2=O)SC(=S)N1CC1CCCO1 (stereo not given),-1.1 (inactive)
18,Cc1cc(/C=c2\sc3nc4ccccc4n3c2=O)c(C)n1C1CCCC1,-1.02 (inactive)
19,Oc1c(Br)cc(Br)cc1C=Nc1ccc(Br)cc1,inactive
20,NCc1cc(C(F)(F)F)cc(C(F)(F)F)c1,-1.11 (inactive)
21,c1ccc(OCC2CCNCC2)nc1,2.98 (active)
22,CCOC(=O)C1=C(C(=O)OCC)SC(=C2C(=S)C(C)(C)N(C)c3ccc(C)cc32)S1,-1 (inactive)
23,C#CCn1cc(/C=C2/SC(=NC)N(C)C2=O)c2ccccc21,-1.74 (inactive)
24,N#CCS/C(SCC(=O)c1ccc(Br)cc1)=C(/C#N)C(=O)c1ccc(Br)cc1,1.41 (inactive)
25,C=CCN1C(=O)/C(=C2\SC(=S)N(CCC)C2=O)c2ccccc21,-1.1 (inactive)
26,Cn1c(-c2ccc(Cl)cc2Cl)n[nH]c1=S,2.57 (active)
27,CC(=NCCCN1CCOCC1)c1c(C(F)(F)F)[nH]n(-c2nc3ccccc3s2)c1=O,inactive

row,Structure (SMILES),fold change
1,S=c1n(CN2CCOCC2)nnn1-c1ccccc1,4.24 (active)
2,Oc1c(Br)cc(Br)cc1C=Nc1cc(Cl)ccc1Cl,inactive
3,CC12CC3CC(C)(C1)CC(CC(=O)N1CCN(S(C)(=O)=O)CC1)(C3)C2,1.25 (inactive)
4,COc1cc(N=Cc2cc(Cl)cc(Cl)c2O)c(OC)cc1Cl,inactive
5,N#CC1=C(N)Oc2ccc(N)cc2C1c1cccnc1 (stereo not given),2.15 (inactive)
6,CC(Sc1nnc(Cc2ccccc2)n1C1CCCCC1)c1nc(N)nc(N2CCCc3ccccc32)n1 (stereo not given),-1.7 (inactive)
7,Cc1cc(C)n2[nH]c(=O)c([N+](=O)[O-])c2n1,1.66 (inactive)
8,NCCCNc1ccc([N+](=O)[O-])cc1Cl,1.09 (inactive)
9,Cc1cc(C)n(-c2nc(N3CCOCC3)nc(N3CCOCC3)n2)n1,1.04 (inactive)
10,O=c1[nH]c(=O)c2cc3c(=O)[nH]c(=O)c3cc12,2.77 (active)
11,COc1ccc(N2C(=O)/C(=C\N3CCN(C)CC3)SC2=S)cc1,-1.11 (inactive)
12,Fc1ccc(-c2csc(N3CCN(CCCN4c5ccccc5Sc5ccc(C(F)(F)F)cc54)CC3)n2)cc1,1.16 (inactive)
13,CCCCNC(=O)C(=O)NCCCn1ccnc1,-3.64 (inactive)
14,N#CC1=C(N)C(C#N)(C#N)[C@@H](c2cccc(Br)c2)[C@@H]2CN(Cc3ccccc3)CC=C12,1.73 (inactive)
15,O=C1/C(=C/c2ccc3c(c2)OCO3)CCc2ccccc21,-2.22 (inactive)
16,OC[C@@H]1O[C@H](O[C@H]2O[C@H](CO[C@H]3O[C@H](CO)[C@H](O)[C@H](O)[C@H]3O)[C@@H](O)[C@H](O)[C@H]2O)[C@H](O)[C@H]1O,2.81 (active)
17,Cc1[nH][nH]c(=O)c1C(c1ccncc1)C(C#N)C#N (stereo not given),3.56 (active)
18,CCC(C)C(NC(C)=O)C(=O)O (stereo not given),1.28 (inactive)
19,CCOc1ccc2c(c1)-c1c(ssc1=Nc1ccc(Cl)cc1C)C(C)(C)N2,-1.6 (inactive)
20,O=c1[nH]nc(CSCc2ccc3nsnc3c2)[nH]1,active
21,O=[N+]([O-])c1ccc(C=NC2CCCc3c2[nH]c2ccc(Br)cc32)cc1 (stereo not given),1.22 (inactive)
22,COc1ccc(C(=CCl)c2ccc(OC)c(Br)c2)cc1Br,-2.67 (inactive)
23,O=c1nc(N2CCOCC2)nc(Nc2ccccc2)[nH]1,active
24,O=C1CCCN1c1ccc([N+](=O)[O-])cc1,4.37 (active)
